Among the data in PMC12820563, “FoxP3 forms a head-to-head dimer in vivo and stabilizes its multimerization on adjacent microsatellites” are binding signal values, retold here.

Over roughly 16,000 sequences, “rpm ratio (pull-down/input)” has its median near 0.94; the highest 2% begin near 1.7. The sample as a whole holds a higher share of the highest values than the screen did.

In the assay the target is T1, MBP-FoxP1dN (Mus musculus, UniProt P58462 326-579).
T1 sequence: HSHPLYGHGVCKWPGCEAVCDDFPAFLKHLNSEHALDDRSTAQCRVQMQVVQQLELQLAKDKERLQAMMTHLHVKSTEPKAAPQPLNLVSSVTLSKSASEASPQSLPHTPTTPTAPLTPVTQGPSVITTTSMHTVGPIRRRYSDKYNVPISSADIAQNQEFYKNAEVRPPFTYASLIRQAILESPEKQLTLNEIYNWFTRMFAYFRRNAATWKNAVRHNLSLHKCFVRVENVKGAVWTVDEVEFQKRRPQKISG
Kind of assay: PD-seq (MBP pull-down with sequencing); 20 mM Tris-HCl pH 7.5, 100 mM NaCl, 1.5 mM MgCl2, 0.4 uM protein, 0.1 uM dsDNA library, 30 min, room temperature, amylose pull-down; high values mean tight binding. Conditions: protein: recombinant; tags: His6-MBP; chain copies: 2; dsDNA, one strand shown. In short, it runs like this: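 A degenerate double-stranded DNA library, filled in with Klenow, was added at 0.1 µM to 0.4 µM His6-MBP-tagged mouse FoxP3 or FoxP1 fragment lacking the N-terminus, expressed in E. coli. Incubation lasted 30 min at room temperature in Tris pH 7.5 buffer with NaCl and MgCl2, after which complexes were collected on amylose resin, washed three times, digested with proteinase K to free the DNA, barcoded by PCR and sequenced by Illumina. Binding is the pooled-replicate reads-per-million enrichment of pull-down over input.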
For “GATGATTGTTCTCCCAGCTGATGAATTTGTACTCTCGAGTAAACAAATTTTCCTAATCTTTCTGTTCAAGCGCCATCTAC”, the binding signal was 1.15 RPM ratio (pull-down/input). With “GATGATTGTTCTCCCAGCTGATGAATTTTATTTGTCGAGTAAACAAATTTTCCTAATCTTTCTGTTCAAGCGCCATCTAC” the figure was 2.45 RPM ratio (pull-down/input).

Consider “GATGATTGTTCTCCCAGCTGATGAATTTGTGTATTCGAGTAAACAAATTTTCCTAATCTTTCTGTTCAAGCGCCATCTAC”, for which the binding signal was 1.98 RPM ratio (pull-down/input). Consider “GATGATTGTTCTCCCAGCTGATGAATTTACTATTTCGAGTAAACAAATTTTCCTAATCTTTCTGTTCAAGCGCCATCTAC”, for which the binding signal is 1.55 RPM ratio (pull-down/input). Then “GATGATTGTTCTCCCAGCTGATGAATTGTTTACGTCGAGTAAACAAATTTTCCTAATCTTTCTGTTCAAGCGCCATCTAC”, with 2.79 RPM ratio (pull-down/input); and “GATGATTGTTCTCCCAGCTGATGAATTTCAATAATCGAGTAAACAAATTTTCCTAATCTTTCTGTTCAAGCGCCATCTAC”, with 1.31 RPM ratio (pull-down/input).

In the case of “GATGATTGTTCTCCCAGCTGATGAATTCTTGTTGTCGAGTAAACAAATTTTCCTAATCTTTCTGTTCAAGCGCCATCTAC”, the binding signal is 2.6 RPM ratio (pull-down/input). With “GATGATTGTTCTCCCAGCTGATGAATTTGCATCTTCGAGTAAACAAATTTTCCTAATCTTTCTGTTCAAGCGCCATCTAC”, the binding signal is 1.89 RPM ratio (pull-down/input).

“GATGATTGTTCTCCCAGCTGATGAATTTTGTTAGTCGAGTAAACAAATTTTCCTAATCTTTCTGTTCAAGCGCCATCTAC”: the binding signal is 1.82 RPM ratio (pull-down/input). “GATGATTGTTCTCCCAGCTGATGAATTAACATAATCGAGTAAACAAATTTTCCTAATCTTTCTGTTCAAGCGCCATCTAC”: the binding signal is 1.45 RPM ratio (pull-down/input). In the case of “GATGATTGTTCTCCCAGCTGATGAATTTATCTAATCGAGTAAACAAATTTTCCTAATCTTTCTGTTCAAGCGCCATCTAC”, the binding signal is 1.32 RPM ratio (pull-down/input). In the case of “GATGATTGTTCTCCCAGCTGATGAATTCTCCGGGTCGAGTAAACAAATTTTCCTAATCTTTCTGTTCAAGCGCCATCTAC”, the binding signal was 0.759 RPM ratio (pull-down/input). With “GATGATTGTTCTCCCAGCTGATGAATTTATCGTATCGAGTAAACAAATTTTCCTAATCTTTCTGTTCAAGCGCCATCTAC” the figure was 1.22 RPM ratio (pull-down/input); with “GATGATTGTTCTCCCAGCTGATGAATTTTACGTTTCGAGTAAACAAATTTTCCTAATCTTTCTGTTCAAGCGCCATCTAC”, 0.852 RPM ratio (pull-down/input); with “GATGATTGTTCTCCCAGCTGATGAATTCTGGCTGTCGAGTAAACAAATTTTCCTAATCTTTCTGTTCAAGCGCCATCTAC”, 0.808 RPM ratio (pull-down/input). With “GATGATTGTTCTCCCAGCTGATGAATTATATTGATCGAGTAAACAAATTTTCCTAATCTTTCTGTTCAAGCGCCATCTAC” the figure was 2.09 RPM ratio (pull-down/input). Turning to “GATGATTGTTCTCCCAGCTGATGAATTACCGCGCTCGAGTAAACAAATTTTCCTAATCTTTCTGTTCAAGCGCCATCTAC”, the binding signal is 0.948 RPM ratio (pull-down/input). With “GATGATTGTTCTCCCAGCTGATGAATTTTCCCTATCGAGTAAACAAATTTTCCTAATCTTTCTGTTCAAGCGCCATCTAC” the figure was 0.937 RPM ratio (pull-down/input); with “GATGATTGTTCTCCCAGCTGATGAATTGTTTGATTCGAGTAAACAAATTTTCCTAATCTTTCTGTTCAAGCGCCATCTAC”, 1.33 RPM ratio (pull-down/input). Then “GATGATTGTTCTCCCAGCTGATGAATTTATTCTGTCGAGTAAACAAATTTTCCTAATCTTTCTGTTCAAGCGCCATCTAC”, with 1.12 RPM ratio (pull-down/input); and “GATGATTGTTCTCCCAGCTGATGAATTCATCGTCTCGAGTAAACAAATTTTCCTAATCTTTCTGTTCAAGCGCCATCTAC”, with 0.784 RPM ratio (pull-down/input); and “GATGATTGTTCTCCCAGCTGATGAATTATTTGTGTCGAGTAAACAAATTTTCCTAATCTTTCTGTTCAAGCGCCATCTAC”, with 2.12 RPM ratio (pull-down/input). For the sequence “GATGATTGTTCTCCCAGCTGATGAATTAATCGCGTCGAGTAAACAAATTTTCCTAATCTTTCTGTTCAAGCGCCATCTAC”, the binding signal is 1.01 RPM ratio (pull-down/input). With “GATGATTGTTCTCCCAGCTGATGAATTTCCAATGTCGAGTAAACAAATTTTCCTAATCTTTCTGTTCAAGCGCCATCTAC” the figure was 0.862 RPM ratio (pull-down/input); with “GATGATTGTTCTCCCAGCTGATGAATTTCTGTCTTCGAGTAAACAAATTTTCCTAATCTTTCTGTTCAAGCGCCATCTAC”, 0.89 RPM ratio (pull-down/input); with “GATGATTGTTCTCCCAGCTGATGAATTGAGTGACTCGAGTAAACAAATTTTCCTAATCTTTCTGTTCAAGCGCCATCTAC”, 0.833 RPM ratio (pull-down/input). Then “GATGATTGTTCTCCCAGCTGATGAATTATATATATCGAGTAAACAAATTTTCCTAATCTTTCTGTTCAAGCGCCATCTAC”, with 1.16 RPM ratio (pull-down/input). With “GATGATTGTTCTCCCAGCTGATGAATTGGGGCACTCGAGTAAACAAATTTTCCTAATCTTTCTGTTCAAGCGCCATCTAC” the figure was 0.856 RPM ratio (pull-down/input); with “GATGATTGTTCTCCCAGCTGATGAATTTCAAAGTTCGAGTAAACAAATTTTCCTAATCTTTCTGTTCAAGCGCCATCTAC”, 0.792 RPM ratio (pull-down/input).

On to “GATGATTGTTCTCCCAGCTGATGAATTTGATTATTCGAGTAAACAAATTTTCCTAATCTTTCTGTTCAAGCGCCATCTAC”, for which the binding signal was 1.2 RPM ratio (pull-down/input). With “GATGATTGTTCTCCCAGCTGATGAATTGCGCCATTCGAGTAAACAAATTTTCCTAATCTTTCTGTTCAAGCGCCATCTAC” the figure was 1.14 RPM ratio (pull-down/input); with “GATGATTGTTCTCCCAGCTGATGAATTAACAGTTTCGAGTAAACAAATTTTCCTAATCTTTCTGTTCAAGCGCCATCTAC”, 1.09 RPM ratio (pull-down/input).
